Results on 40 compounds are retold here after PubChem BioAssay (Tox21).

The structures appear in SMILES notation. Results filed as inconclusive are left out. Where a call stands in place of a potency, no number is given. Calls of active or inactive are those of the source. Calls follow the shape of the dose curve; as a rule, active = well fitted cell-killing curve with a large enough effect in the repeat runs; inconclusive = weak or mixed curves, or effect the other way; inactive = flat fitted curve, though single readings scatter.

The nature of this test: Nuclear factor erythroid 2-related factor 2/antioxidant responsive element (Nrf2/ARE) small molecule agonists: qHTS cell viability counter screen in human keratinocytes (AID 1919968). Also: nearly all actives have a fitted effect of over 55% in size. Particulars: KeratinoSens HaCaT ARE cells viability, CellTiter-Fluor, 24 h; series mostly up to 92.4 µM. The source says:
U.S. Tox21 Program National Center for Advancing Translational Sciences [NCATS] Division of Preclinical Innovation [DPI] U.S. Environmental Protection Agency [EPA] National Institutes of Environmental Health Sciences [NIEHS] National Toxicology Program [NTP] U.S. Food and Drug Administration [FDA] Tox21 Assay Overview: Oxidative stress has been implicated in the pathogenesis of a variety of diseases ranging from cancer to neurodegeneration. The antioxidant response element (ARE) signaling pathway plays an important role in the amelioration of oxidative stress. The KeratinoSens (Givaudan, Switzerland) is an in vitro test method which quantifies luciferase induction as a measure of activation of Keap1-Nrf2-antioxidationt/electrophile response element (ARE) dependant pathway in HaCaT human keratinocytes stably transfected with a selectable plasmid. The KeratinoSens assay is a cell-based assay with a reporter cell line to detect potential skin sensitizers by their ability to induce the Nrf2/ARE-response. The activation of the report gene under culture conditions can be detected by ONE-Glo Luciferase Assay System (Promega, Madison, WI). This cell line has been used to screen the Tox21 10K compound library to identify agonists that induce oxidative stress. The cytotoxicity of the Tox21 compound library against the KS-ARE cell line was tested in parallel by measuring the cell viability using CellTiter- Fluor assay system (Promega, Madison, WI) in the same wells.
Tox21 Assay Protocol Summary: HaCaT derived cell line KeratinoSens were dispensed at 1,500 cells/5uL/well in 1536-well white wall/solid bottom plates using a Multidrop Combi (ThermoFisher Scientific, Waltham, MA) dispenser. After the assay plates were incubated at 37 C/5% CO2 for 5 h, 23 nL of compounds dissolved in DMSO, positive controls or DMSO only was transferred to the assay plate by a pintool workstation (Kalypsys, San Diego, CA). The plates were incubated at 37 C/5% CO2 for 23 h, followed by addition of 1uL/well of CellTiter-Fluor reagent into the assay plates using a Flying Reagent Dispenser (Aurora Discovery, San Diego, CA) for cell viability readout that measures cytotoxicity. After 1 h incubation at 37 C/5% CO2 the fluorescence intensity was measured using a ViewLux (PerkinElmer, Shelton, CT) plate reader.
In general terms: qHTS replaces the single test concentration by a dilution series.
As for `CC(=O)c1ccccn1`, the Potency entry was “inactive”. With `CCc1nc(N)nc(N)c1-c1ccc(Cl)cc1` the entry was “inactive”; with `CCCc1c(OCCCCc2nn[nH]n2)ccc(C(C)=O)c1O`, “inactive”. With `O=C1CCCCCCCCCCCN1` the entry was “inactive”; with `CC(=O)Nc1ccccc1`, “inactive”.

For `C=C(C)CNCC`, the Potency entry was “inactive”. The value for `Cc1c(N(C)CS(=O)(=O)O)c(=O)n(-c2ccccc2)n1C` was “inactive”; that for `O=C1C(c2[nH]c3ccccc3c2O)=Nc2ccccc21` was “inactive”. With `Cc1[nH]c(=O)c(C#N)cc1-c1ccncc1` the entry was “inactive”. On to `O=C1NC(=O)c2ccccc21`, for which the Potency entry is “inactive”. With `Oc1ccc(O)cc1` the entry was “inactive”; with `OB(O)O`, “inactive”; with `CC1(C)OC[C@@H]2O[C@@]3(C(=O)O)OC(C)(C)O[C@H]3[C@@H]2O1`, “inactive”.

For the compound `Cc1cccc2n[nH]nc12`, the Potency entry was “inactive”.

In the case of `CC(=O)O[C@]1(C(C)=O)CC[C@H]2[C@@H]3C=C(Cl)C4=CC(=O)CC[C@]4(C)[C@H]3CC[C@@]21C`, the Potency result is “inactive”. The value for `C=CC(=O)OCCCC` was “inactive”; that for `CC(=O)OC(C)C` was “inactive”; that for `Nc1nc2ncc(CNc3ccc(C(=O)N[C@@H](CCC(=O)O)C(=O)O)cc3)nc2c(=O)[nH]1` was “inactive”.

For the compound `C=CC(C)(CCC=C(C)C)OC(C)=O` (stereo not given), the Potency result was “inactive”.

As for `O=C(O)CCCCCCCC(=O)O`, the Potency result is “inactive”.

Turning to `OC[C@@H](O)[C@@H](O[C@@H]1O[C@H](CO)[C@H](O)[C@H](O)[C@H]1O)[C@H](O)[C@@H](O)CO`, the Potency result was “inactive”. With `CCCCCCCCCC(=O)O`, the Potency result is “inactive”.

As for `C=CCOC(=O)C(=C)C`, the Potency result is “inactive”. The value for `CC(=O)OC(C)(C)C1CC=C(C)CC1` (stereo not given) was “inactive”; that for `CN(C)CCC(c1ccccc1)c1ccccn1` (stereo not given) was “inactive”.

Consider `CCOc1ccc(NC(=O)CC(C)O)cc1` (stereo not given), for which the Potency entry is “inactive”.

As for `CS(=O)(=O)c1ccc([C@@H](O)[C@@H](CO)NC(=O)C(Cl)Cl)cc1`, the Potency result was “inactive”.

Consider `O=C(O)c1cccnc1`, for which the Potency entry was “inactive”. The value for `C=CC(C)(C)C` was “inactive”; that for `NC(=O)N1c2ccccc2C=Cc2ccccc21` was “inactive”; that for `OCc1ccc(Cl)cc1Cl` was “inactive”. The value for `COCC(=O)O` was “inactive”. With `CC(C)C(=O)Nc1ccc([N+](=O)[O-])c(C(F)(F)F)c1` the entry was “inactive”. Regarding `CCCCC(C=O)CC` (stereo not given), the Potency result is “inactive”.

Take `CSc1ccc(Cl)cc1`: the Potency entry was “inactive”. With `c1ccc2[nH]c(-c3cscn3)nc2c1` the entry was “inactive”; with `COCC(C)O` (stereo not given), “inactive”.

For the compound `Cc1ccncc1`, the Potency result is “inactive”. Regarding `CCCC(O)C(CC)CO` (stereo not given), the Potency entry is “inactive”. With `O=C(OCc1ccccc1)c1ccc(O)cc1` the entry was “inactive”.
